From the supplement of paper PMC6279402
± gives the standard deviation of the averaged measurements.

Test system: A549
Test: relative viability (normalised to negative control = 1, bortezomib = 0) (fraction); higher = less cytotoxic
Conditions: inflammatory serum-free RHB-A with cytokines + LPS, 5 d + 24 h CellTiter-Blue
Description: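 A549 KRAS-mutant NSCLC cells, pre-treated 5 µM GSK126 or vehicle (DMSO), were seeded at 250 cells/well in 384-well plates in serum-free RHB-A medium with inflammatory cytokines/LPS and treated with Selleck kinase inhibitor and NCI oncology compounds at 30 or 300 nM in triplicate, refreshed at 48 h. Viability was read by CellTiter-Blue after 5 d plus 24 h and normalised per plate with cellHTS2 (mean of bortezomib positive control = 0, mean of negative control = 1).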

[1] = compound 30 nM, GSK126 pretreatment: 5 uM GSK126
[2] = compound 30 nM, GSK126 pretreatment: none (vehicle)
[3] = compound 300 nM, GSK126 pretreatment: 5 uM GSK126
[4] = compound 300 nM, GSK126 pretreatment: none (vehicle)

| SMILES | relative viability [1] | relative viability [2] | relative viability [3] | relative viability [4] |
| --- | --- | --- | --- | --- |
| N[C@@H](Cc1ccc(N(CCCl)CCCl)cc1)C(=O)O [Melphalan] | 0.835 ± 0.054 | 0.819 ± 0.11 | 0.874 ± 0.13 | 0.876 ± 0.068 |
| N.N.[Cl][Pt][Cl] [Cisplatin] | 0.813 ± 0.035 | 0.812 ± 0.029 | 0.839 ± 0.099 | 0.875 ± 0.018 |
| CCN1CCN(C(=O)Cc2ccc(Nc3ncc(F)c(Nc4ccc(C(=O)Nc5ccccc5Cl)cc4)n3)cc2)CC1 [Aurora A Inhibitor I] | 0.988 ± 0.045 | 1.02 ± 0.032 | 0.808 ± 0.14 | 0.671 ± 0.027 |
| C1CN1c1nc(N2CC2)nc(N2CC2)n1 [Triethylenemelamine] | 0.834 ± 0.081 | 0.834 ± 0.059 | 0.828 ± 0.012 | 0.918 ± 0.042 |
| Oc1ncc(N(CCCl)CCCl)c(O)n1 [Uracil mustard] | 0.792 ± 0.024 | 0.801 ± 0.027 | 0.81 ± 0.029 | 0.87 ± 0.03 |
